In ChEMBL document CHEMBL3988442, “University of Dundee, Small-Polar-MMV Screening Library” (2021):
Out of some 48,000 compounds screened, about 13,000 (27%) showed an effect of 50% or more. The list shows a part of the results.

System: Wolbachia pipientis
Assay: Anti-Wolbachia Cell-Based Screen
Type: functional
Parameters: scale not given: in the data most compounds retested in dose-response had high values
Settings: 5 µM

SMILES | Percent Effect [%]
CC(C)(C)C(=O)N1CCCC1c1ccc(C(=O)N2CCOCC2)s1 (centres undefined) | -16.89
Cc1[nH]ncc1C(=O)NCC1CCC2(CC1)OCCO2 | -7.861
CCc1ncc(CNC2CC(=O)N(CCc3cccc(Cl)c3)C2)cn1 (centres undefined) | -5.676
Cn1nccc1NCc1cc2cc(F)ccc2o1 | 98.61
Cc1cc2c(cc1Cl)C=CC1(CCN(CC(=O)NC3CCCC3)CC1)O2 | 121.2
c1nc(N2CCCC(Cn3cncn3)C2)c2ccsc2n1 (centres undefined) | 13.9
CC1c2ncc(CNC(=O)C3CC3)n2CCN1CC1CCC1.O=C(O)C(F)(F)F (centres undefined) | 88.49
Cl.Clc1cccc(N[C@H]2CCCN[C@H]2Cc2ccccc2)c1 | 152.2
Cc1nnc(N2CCN(C)C3(CCC(=O)N(CCO)CC3)C2)s1 (centres undefined) | -2.989
Cc1cc(-c2ccc(=O)n(C3CCN(S(=O)(=O)N(C)C)CC3)n2)c(C)o1 | 95.62
Cc1cc(CN2CCN(C(C)c3nc(C4CC4)no3)CC2)no1 (centres undefined) | 2.927
Cc1cc(C)nc(Nc2nccnc2C2CCCN(C(CO)CO)C2)n1 (centres undefined) | 89.81
CCOc1ccccc1C(CC(=O)N(C)C)NC(C)=O (centres undefined) | -2.972
Cc1n[nH]c(C2CN(CCc3cccs3)CCO2)n1 (centres undefined) | 117.1
CCOCC1CN(C(=O)Cc2ccccn2)Cc2c1cnn2C.O=C(O)C(F)(F)F.O=C(O)C(F)(F)F (centres undefined) | -14.09
CN(C)C(=O)N1CCc2onc(C(=O)Nc3cccnc3)c2C1.O=C(O)C(F)(F)F | -32.01
O=C1N(Cc2cccc(F)c2F)CCCC1(O)CNCc1ccccc1 (centres undefined) | 16.03
Cl.NCC(=O)N1CCCC1c1nccnc1Nc1ncccn1 (centres undefined) | 117.8
Cn1cc(C(=O)N2CCC(Cc3nccs3)CC2)cn1 | 0.6928
COC(=O)c1cccc(C(=O)N2CCN(c3cc(C)ccc3C)CC2)n1 | 123.5
CCC(C)N(Cc1cccnc1)C(=O)CCSC (centres undefined) | -1.177
Cc1ccc(N2C[C@H]3CCC[C@@H](CN(C)C)[C@H]3C2)nn1.O=C(O)C(F)(F)F | -2.322
CCC(O)Cn1nc(CCSC)nc1-c1ccc2c(c1)OCCO2 (centres undefined) | -7.02
CC1(C(N)=O)CN(CC2CCC2)CCO1 (centres undefined) | 100.1
CN1C(=O)CCCC12CCCN(Cc1nccs1)C2.O=C(O)C(F)(F)F (centres undefined) | -2.009
CC1c2ccc(F)cc2CCN1C(=O)c1[nH]c(=O)[nH]c(=O)c1N (centres undefined) | 98.7
OC[C@H]1CN(Cc2c(Cl)cccc2Cl)C[C@H]1CN1CCCCC1 | 2.429

SMILES | Percent Effect [%]
Cc1ccccc1C(=O)N1C[C@@H]2[C@@H](CN(C)CCc3ccccn3)[C@@H]2C1 | -8.245
COCCCN(CCOC)C(=O)Nc1ccccc1-n1cccn1 | 144.2
Cc1cccc(S(=O)(=O)N2CCCC3(CCCN3S(C)(=O)=O)C2)c1 (centres undefined) | 110.4
CCCC(O)CN1CCC(=O)N(CCOC)Cc2cc3c(cc21)OCO3 (centres undefined) | 110.9
CC(C)N(CC(N)=O)CC(=O)N(C1=CCCCC1)C1CC1 | -0.3485
CN1C(=O)CCC12CCN(S(=O)(=O)c1ccccc1)CC2 | -37.9
CCC(O)CNC(=O)C1(N(C)Cc2ccccc2)Cc2ccccc2C1 (centres undefined) | -9.431
Cc1nc(C)n(C2CCCN(C(=O)c3ccc4c(c3)COC4)C2)n1 (centres undefined) | -5.905
COc1ccccc1C(C)Nc1ncc(C(N)=O)cc1Cl (centres undefined) | 2.47
Cc1n[nH]c(C2CN(C(=O)CCc3ccsc3)CCO2)n1 (centres undefined) | -9.569
CCCS(=O)(=O)c1ncc(CN2CCC(C)CC2)n1CC1CCCO1 (centres undefined) | -5.004
CNS(=O)(=O)c1cccc(CNC(=O)CCc2ccsc2)c1 | 10.65
COc1cccc(CNC(C)c2ccc(-n3ccnc3)cc2)c1O (centres undefined) | 3.228
Cc1nc(C)n(C2CCCN(C(=O)Cc3cccnc3)C2)n1 (centres undefined) | -7.777
CN(C)C(=O)Cc1ccc(NC(=O)NC2CCCC2)cc1 | 20.91
COCC1CN(C(=O)Nc2cc(Cl)cc(Cl)c2)CCO1 (centres undefined) | -11.38
O=C(Cn1cccnc1=O)NCCc1ccc2c(c1)OCCO2 | 1.93
Cc1csc(CNC(=O)NC2CCCN(S(C)(=O)=O)C2)n1 (centres undefined) | -1.577
COCCN1CCCn2cnc(CNC(=O)N(C)C)c2C1.O=C(O)C(F)(F)F.O=C(O)C(F)(F)F | -21.14
CCCNS(=O)(=O)Cc1ccc(Br)cc1 | -14.67
Cc1n[nH]c(C2CN(C(=O)c3ccon3)CCO2)n1 (centres undefined) | -8.521
CNC(=O)CSC(C)c1ccc(Br)cc1 (centres undefined) | -4.092
CN(C)C(C(=O)N1CC(Oc2ccccc2F)C1)c1ccc(F)cc1 (centres undefined) | 10.57
Cn1cc(CN2CCc3onc(C(=O)N4CCCC4)c3C2)cn1.O=C(O)C(F)(F)F | 123
COCCCNC(=O)Cc1cc(-c2ccc3c(c2)OCO3)on1 | 2.22
Cc1nc(C2CCCN2C(=O)c2cc3c(s2)CCCC3)no1 (centres undefined) | -3.152
COCC(=O)NCc1cccc(OCCN(C)C2CCOCC2)c1 | -0.3867
